This is part of a sample that, as a whole, favours compounds with a hit. Of some 79,000 tested, about 15% had one in any assay. A number with no mark means an inactive call. Activity calls are given as the source filed them. Cut-off read from the data, not from the text of the source: active = growth inhibition above about 70%; inactive = the rest.
Experiments:
[1] = NCI Yeast Anticancer Drug Screen. Data for the rad50 strain (AID 155);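 note: 0% = growth of vehicle-only cultures of the same strain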; conditions: S. cerevisiae rad50 strain growth inhibition, stronger effect = higher value
Procedure, shortened: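 Cells are treated with compound, grown, and their growth is then scored against vehicle-only cultures of the same repair-deficient yeast strain.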

[2] = NCI Yeast Anticancer Drug Screen. Data for the mec2-1 strain (AID 157); conditions: S. cerevisiae mec2-1 strain, stronger effect = higher value
Procedure, shortened: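 Each compound was tested on mec2-1 yeast, a strain altered in DNA damage repair or cell cycle control. Growth inhibition is reported relative to vehicle.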

[3] = NCI Yeast Anticancer Drug Screen. Data for the sgs1 mgt1 strain (AID 161);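 note: 0% = growth of cultures given vehicle only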; conditions: S. cerevisiae sgs1 mgt1 strain, stronger effect = higher value
Procedure, shortened: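 Genetically altered yeast, compound exposure, growth inhibition relative to vehicle.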

[4] = NCI Yeast Anticancer Drug Screen. Data for the cln2 rad14 strain (AID 165);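 note: 0% = growth equal to vehicle treated cultures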; conditions: S. cerevisiae cln2 rad14 strain, stronger effect = higher value
Procedure, shortened: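 Test compounds were added to cln2 rad14 yeast cultures; inhibition of growth was then determined by comparison with vehicle treatment.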

[5] = NCI Yeast Anticancer Drug Screen. Data for the bub3 strain (AID 167); conditions: S. cerevisiae bub3 mutant strain, stronger effect = higher value
Procedure, shortened: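 Part of a panel of yeast mutants defective in DNA damage repair or cell cycle regulation. Each strain is grown with compound, and inhibition is calculated relative to solvent-treated cultures.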

[6] = NCI Yeast Anticancer Drug Screen. Data for the mlh1 rad18 strain (AID 175); conditions: S. cerevisiae mlh1 rad18 strain growth inhibition, stronger effect = higher value
Procedure, shortened: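 Inhibition values reflect reduced growth of mutant yeast versus vehicle-treated controls following compound exposure; the mutations affect DNA damage repair.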

[7] = at 5.0 µM (retest, dose inferred, filed as 0.5)
[8] = at 50.0 µM (retest, dose inferred, filed as 5.0)

Row | SMILES | growth inhibition [1, 7] | growth inhibition [1, 8] | growth inhibition ([1]; at 50.0 µM) | growth inhibition [2, 7] | growth inhibition [2, 8] | growth inhibition ([2]; at 50.0 µM) | growth inhibition [3, 7] | growth inhibition [3, 8] | growth inhibition ([3]; at 50.0 µM) | growth inhibition [4, 7] | growth inhibition [4, 8] | growth inhibition ([4]; at 50.0 µM) | growth inhibition [5, 7] | growth inhibition [5, 8] | growth inhibition ([5]; at 50.0 µM) | growth inhibition [6, 7] | growth inhibition [6, 8] | growth inhibition ([6]; at 50.0 µM)
1 | OCC(O)Cc1c(Cl)c(Cl)c(Oc2c(Cl)c(Cl)c(CC(O)CO)c(Cl)c2Cl)c(Cl)c1Cl (configuration not stated) | 5% | 7% | 11.3% | 5% | 10% | 14.6% | 18% | 16% | 4.95% | -9% | -9% | -8.05% | -1% | 11% | 64.7% | -1% | 1% | 8.75%
2 | N=C(N)SCc1cc(Cl)cc(Cl)c1O | 8% | 20% | 55.2% | 4% | -6% | -1.85% | 1% | 1% | 16% | -18% | -72% | -2% | -14% | -19% | -9.35% | -5% | 42% | 80.2% (active)
3 | CCC(=O)Oc1c(Cl)cc(Cl)c(Cl)c1Cl | 4% | 56% | 43.4% | 6% | 59% | 14.2% | 2% | 79% (active) | 48.1% | -3% | 30% | 5.45% | -3% | 54% | 14.2% | 16% | 90% (active) | 74.3% (active)
4 | N#CC12CCCC(=O)N1c1ccccc1S2 (configuration not stated) | 10% | 5% | 12.9% | -7% | 10% | 7.85% | 1% | 1% | -2.3% | -12% | -3% | 43.5% | 3% | 1% | -6.8% | 14% | -2% | -10.2%
5 | CCOC(=O)C(NC(=O)c1ccccc1)[CH](c1ccc(OC)cc1)[Sn]([c]1ccccc1)([c]1ccccc1)[c]1ccccc1 (configuration not stated) | 65% | 89% (active) | 77.7% (active) | 37% | 91% (active) | 75.2% (active) | 38% | 88% (active) | 79.2% (active) | 26% | 48% | 54.5% | 44% | 94% (active) | 79% (active) | 64% | 86% (active) | 69.1%
6 | COc1ccc(-c2c(C(=O)O)[nH]c3ccccc23)cc1 | 38% | 90% (active) | 96.8% (active) | 12% | 87% (active) | 97.5% (active) | 35% | 98% (active) | 97.5% (active) | 25% | 88% (active) | 98.5% (active) | 58% | 98% (active) | 96.2% (active) | 65% | 97% (active) | 99% (active)
7 | Clc1cc[c]([Sn]([O][Sn]([c]2ccc(Cl)cc2)([c]2ccc(Cl)cc2)[c]2ccc(Cl)cc2)([c]2ccc(Cl)cc2)[c]2ccc(Cl)cc2)cc1 | 98% (active) | 95% (active) | 97.5% (active) | 99% (active) | 98% (active) | 99.3% (active) | 99% (active) | 98% (active) | 96.6% (active) | 99% (active) | 96% (active) | 79.5% (active) | 98% (active) | 97% (active) | 88.8% (active) | 99% (active) | 97% (active) | 98.3% (active)
8 | CC1=C(C(=O)NCc2ccccc2)C(c2ccccc2[N+](=O)[O-])C(C(=O)NCc2ccccc2)=C(C)N1 | 16% | 16% | 71% (active) | 9% | 9% | 84.2% (active) | -2% | -2% | 81.4% (active) | -4% | -4% | 62.9% | 15% | 15% | 81.1% (active) | 4% | 4% | 77.6% (active)
9 | c1ccc(OCCN2CCN(CCOc3ccccc3)CC2)cc1 | 21% | 29% | 71.7% (active) | 31% | 45% | 32.2% | 41% | 55% | 67.1% | 45% | 47% | 76.4% (active) | 43% | 53% | 56.7% | 44% | 61% | 44.1%
10 | Cn1c2c(c3ccccc31)CCN(CCN1CCN(c3cccc(Cl)c3)CC1)C2=O | 34% | 34% | 88.8% (active) | 7% | 7% | 85.1% (active) | 1% | 1% | 87.8% (active) | 15% | 15% | 91.3% (active) | -17% | -17% | 87.8% (active) | 10% | 10% | 80.6% (active)
11 | O=C(O)CCc1ccc2ccccc2c1 | -2% | 48% | 62.8% | 0% | 38% | 51.4% | 1% | 37% | 37.7% | -4% | 32% | 83.2% (active) | -6% | 18% | 53.7% | -4% | 41% | 88.2% (active)
12 | O=C1/C(=C/c2ccccc2)CNC/C1=C\c1ccccc1 | -11% | 98% (active) | 98.7% (active) | 26% | 97% (active) | 99.3% (active) | -7% | 96% (active) | 95.2% (active) | 10% | 98% (active) | 92.5% (active) | 6% | 98% (active) | 94.2% (active) | -4% | 98% (active) | 99.2% (active)
13 | O=C1c2ccccc2SCC12OC2c1ccc(Cl)cc1 (configuration not stated) | 9% | 85% (active) | 95% (active) | 4% | 88% (active) | 93.5% (active) | 16% | 92% (active) | 95.5% (active) | 1% | 87% (active) | 92% (active) | 21% | 91% (active) | 94.9% (active) | 12% | 91% (active) | 95.1% (active)
14 | C[C@]12CC[C@H]3[C@@H](CCC4=CC(=O)CC[C@@]43C)[C@@H]1CC[C@@H]2C(=O)C=O | 19% | 42% | 67.2% | 6% | 36% | 52.6% | 16% | 61% | 71% (active) | 5% | 21% | 39% | 1% | 17% | 41.2% | 27% | 74% (active) | 56.2%
15 | CCC(CC)C(=O)O.[Ag] | 99% (active) | 99% (active) | 99.2% (active) | 99% (active) | 99% (active) | 99.6% (active) | 99% (active) | 99% (active) | 99.6% (active) | 99% (active) | 99% (active) | 99.2% (active) | 100% (active) | 99% (active) | 99.1% (active) | 99% (active) | 99% (active) | 99.2% (active)
16 | CC(C)c1ncc(-c2ccccc2)cc1-c1ccccc1 | -2% | 93% (active) | 95.7% (active) | -3% | 96% (active) | 97.5% (active) | -1% | 94% (active) | 97.7% (active) | 2% | 86% (active) | 78.8% (active) | 6% | 95% (active) | 98.5% (active) | -7% | 95% (active) | 96% (active)
17 | CCN(C(=O)c1ccccc1C)C(c1ccccc1)P(=O)(c1ccccc1)c1ccccc1 (configuration not stated) | 61% | 99% (active) | 78.6% (active) | 67% | 98% (active) | 86.3% (active) | 28% | 98% (active) | 87.7% (active) | 54% | 98% (active) | 53.8% | 61% | 96% (active) | 87.2% (active) | 61% | 99% (active) | 84.7% (active)
18 | O=C1/C(=C/c2cccc(O)c2)SC(=S)N1/C=C\c1nc2ccccc2[nH]c1=O | 8% | 2% | 9.55% | -8% | -13% | 5.1% | -4% | 1% | 3.6% | 17% | -32% | 33.2% | 11% | -5% | -3.85% | -2% | -7% | -0.25%
19 | CC(=O)C1CCC2C1(C)CC1OC13C21C=CC2(CC(O)CCC23C)C2C(=O)OC(=O)C21 (configuration not stated) | -1% | 98% (active) | 99.4% (active) | 4% | 97% (active) | 91.5% (active) | 2% | 99% (active) | 99.3% (active) | 3% | 98% (active) | 99.6% (active) | 2% | 98% (active) | 95.7% (active) | 23% | 99% (active) | 99.2% (active)

Reference: PubChem BioAssay (NCI)
